Reference: the OligoGym collection

molecular target: GNAQ; experiment: pooled miR-30 sensor sort-seq; sequence = guide strand; details: shRNA

How did the sensor-assay potency score (higher = more potent) turn out when TTTAAGAACAGAATAACCGAGG was run?
Its sensor-assay potency score (higher = more potent) is -0.0655.

Which sensor-assay potency score (higher = more potent) does the source give for TCGAACTCTAAGCACATCTTGT here?
The sensor-assay potency score (higher = more potent) was -0.759.

How did the sensor-assay potency score (higher = more potent) turn out when TCTAAGCACATCTTGTTGCGTA was run?
Its sensor-assay potency score (higher = more potent) is 0.35.

For TTGAGTGTGTCCATGGCTCTGA, which sensor-assay potency score (higher = more potent) is on record?
Its sensor-assay potency score (higher = more potent) is 0.188.

How did the sensor-assay potency score (higher = more potent) turn out when ATAATTGATATTCTCGTCGTCT was run?
The sensor-assay potency score (higher = more potent) was 0.0326.

Which sensor-assay potency score (higher = more potent) does the source give for TATCTTCATCAGAGTATCCTGA here?
Its sensor-assay potency score (higher = more potent) is -0.164.

TACTCTTGCCACTCTCTCCTGT was tested. Which sensor-assay potency score (higher = more potent) did it give?
Its sensor-assay potency score (higher = more potent) is 0.305.

molecular target: GNAT1; experiment: as above; details: shRNA

How did the sensor-assay potency score (higher = more potent) turn out when TAATCTTCATCTGCTTGACGAT was run?
The sensor-assay potency score (higher = more potent) was -0.376.

Which sensor-assay potency score (higher = more potent) does the source give for TTGGGTCCATCGTAGTCCGGGA here?
Its sensor-assay potency score (higher = more potent) is -0.616.

TAGTCCGGGAAACAGATGCTGA was tested. Which sensor-assay potency score (higher = more potent) did it give?
Its sensor-assay potency score (higher = more potent) is -1.24.

With TTTGACGTTCTGCGTGTCGGTG as the sequence, how does the sensor-assay potency score (higher = more potent) read?
The sensor-assay potency score (higher = more potent) was -0.514.

With TAGCGGTGGTTGCAGATGCTGT as the sequence, how does the sensor-assay potency score (higher = more potent) read?
The sensor-assay potency score (higher = more potent) was -1.65.

TTGACGTTCTGCGTGTCGGTGG was tested. Which sensor-assay potency score (higher = more potent) did it give?
The sensor-assay potency score (higher = more potent) was 0.245.

Which sensor-assay potency score (higher = more potent) does the source give for TGCACCTTGATGTAGTTGCCGG here?
Its sensor-assay potency score (higher = more potent) is -1.2.

TCCTTGATGATGATGTCGGTGA was tested. Which sensor-assay potency score (higher = more potent) did it give?
The sensor-assay potency score (higher = more potent) was -1.08.

How did the sensor-assay potency score (higher = more potent) turn out when TTCGTCGTCCTCCACTAGCACC was run?
Its sensor-assay potency score (higher = more potent) is -1.74.

Which sensor-assay potency score (higher = more potent) does the source give for TAGATCTCCTTCACGTCGCGCC here?
The sensor-assay potency score (higher = more potent) was -0.148.

With TTGAGTGTGGTCATGGCGCGTA as the sequence, how does the sensor-assay potency score (higher = more potent) read?
The sensor-assay potency score (higher = more potent) was -0.473.

For TTCTTTTCCAGCTCCCTGGAGT, which sensor-assay potency score (higher = more potent) is on record?
Its sensor-assay potency score (higher = more potent) is -0.257.

molecular target: GNLY; experiment: as above; details: shRNA

For ACTATCGTCAGACAGGTCCTGT, which sensor-assay potency score (higher = more potent) is on record?
Its sensor-assay potency score (higher = more potent) is -0.334.

Which sensor-assay potency score (higher = more potent) does the source give for TTGGAAACACTTCTCTGGGTGG here?
Its sensor-assay potency score (higher = more potent) is -0.134.

For TTGGACTATCGTCAGACAGGTC, which sensor-assay potency score (higher = more potent) is on record?
Its sensor-assay potency score (higher = more potent) is -0.895.

For TATACACAACCTGAGGTCCTCA, which sensor-assay potency score (higher = more potent) is on record?
The sensor-assay potency score (higher = more potent) was -0.844.

For TTCAGTTTTTGGACTATCGTCA, which sensor-assay potency score (higher = more potent) is on record?
Its sensor-assay potency score (higher = more potent) is 0.462.

How did the sensor-assay potency score (higher = more potent) turn out when TTGGTCAACAGGTCACCCTGGG was run?
The sensor-assay potency score (higher = more potent) was -0.135.

How did the sensor-assay potency score (higher = more potent) turn out when TTTGGTCAACAGGTCACCCTGG was run?
Its sensor-assay potency score (higher = more potent) is 0.282.

Which sensor-assay potency score (higher = more potent) does the source give for TTTTGGTCAACAGGTCACCCTG here?
The sensor-assay potency score (higher = more potent) was -1.53.

For TTTCTCCTCATCACGCAGGTGG, which sensor-assay potency score (higher = more potent) is on record?
The sensor-assay potency score (higher = more potent) was -0.588.

With TTTTGGACTATCGTCAGACAGG as the sequence, how does the sensor-assay potency score (higher = more potent) read?
Its sensor-assay potency score (higher = more potent) is -1.31.

For TTGCCAGGTCGTAGTACTCAGG, which sensor-assay potency score (higher = more potent) is on record?
Its sensor-assay potency score (higher = more potent) is -1.35.

Which sensor-assay potency score (higher = more potent) does the source give for ATTGGAAACACTTCTCTGGGTG here?
Its sensor-assay potency score (higher = more potent) is 0.184.

molecular target: GOLGA1; experiment: as above; details: shRNA

With TATTTTACTTAGTTCCTGCTGC as the sequence, how does the sensor-assay potency score (higher = more potent) read?
The sensor-assay potency score (higher = more potent) was 0.934.

How did the sensor-assay potency score (higher = more potent) turn out when TTAAGTCTGATGACATCTGATT was run?
The sensor-assay potency score (higher = more potent) was -1.11.

TATGGTCTTATTTTTCTCCAGA was tested. Which sensor-assay potency score (higher = more potent) did it give?
The sensor-assay potency score (higher = more potent) was -0.384.

Which sensor-assay potency score (higher = more potent) does the source give for TATAGTAGTGAAGAACTTCAGC here?
The sensor-assay potency score (higher = more potent) was -0.313.

With TTCGAAGAGCTCATTATCGGGT as the sequence, how does the sensor-assay potency score (higher = more potent) read?
Its sensor-assay potency score (higher = more potent) is 0.0609.

For TTCTAATGCAATTTCAAGCTTC, which sensor-assay potency score (higher = more potent) is on record?
Its sensor-assay potency score (higher = more potent) is 0.23.

For TTATCTTCTGCAAGTTTCGGAC, which sensor-assay potency score (higher = more potent) is on record?
The sensor-assay potency score (higher = more potent) was -0.221.

For TGATCTTACTTTCTGCACCTGT, which sensor-assay potency score (higher = more potent) is on record?
The sensor-assay potency score (higher = more potent) was -0.0709.

For TTGAGTTTCAGCAGTGACCTTT, which sensor-assay potency score (higher = more potent) is on record?
Its sensor-assay potency score (higher = more potent) is 0.403.
